Screening results deposited in PubChem by National Center for Advancing Translational Sciences (NCATS).
12-LOX inh – inhibitors of human 12S-lipoxygenase ALOX12 | purified 12hLO, xylenol orange hydroperoxide absorbance | Potency, µM (top dose mostly 108 µM), most hits filed as inhibitors | hit rate 1.1% among 580,000
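Hydroperoxide product was detected by ferrous iron/xylenol orange as the 573 to 405 nm absorbance ratio. Arachidonic acid at 40 uM (final) was turned over for 30 min at room temperature by 150 nM human 12hLO, pH 7.0 Hepes buffer, after 15 min compound preincubation.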
TDP1 block – blocks human tyrosyl-DNA phosphodiesterase 1; Q9NUW8; recombinant TDP1, AlphaScreen DNA substrate cleavage; Potency, µM (titrated, usually from 130 µM), usual class: inhibitors; hit rate 0.28% among 350,000; AID 485290; note: nearly all actives have a fitted effect of over 40% in size
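Here, a 5' biotin and 3' phosphotyrosine-FITC DNA oligonucleotide reports Tdp1 activity: intact substrate bridges AlphaScreen beads, while cleavage leaves a 3' phosphate and drops signal. All incubations at room temperature.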
PTAP TSG101 blk – blocks PTAP/TSG101 interaction to inhibit HIV-1 budding; Fluorescence polarization, FITC-PTAP peptide / Tsg101 binding; Potency, µM (titrated, usually from 115 µM), actives largely listed as inhibitors; 340,000 tested, under 10 active; active = well fitted inhibition curve with a large enough effect in the main read-out, with a control signal flat, not every such curve was filed as active; inconclusive = small, poorly fitted or top-dose-only effect, or effect the other way, or a change in a side signal; inactive = no such curve, though single readings can be large or run the other way
Target sequence (Q99816 whole entry, looked up): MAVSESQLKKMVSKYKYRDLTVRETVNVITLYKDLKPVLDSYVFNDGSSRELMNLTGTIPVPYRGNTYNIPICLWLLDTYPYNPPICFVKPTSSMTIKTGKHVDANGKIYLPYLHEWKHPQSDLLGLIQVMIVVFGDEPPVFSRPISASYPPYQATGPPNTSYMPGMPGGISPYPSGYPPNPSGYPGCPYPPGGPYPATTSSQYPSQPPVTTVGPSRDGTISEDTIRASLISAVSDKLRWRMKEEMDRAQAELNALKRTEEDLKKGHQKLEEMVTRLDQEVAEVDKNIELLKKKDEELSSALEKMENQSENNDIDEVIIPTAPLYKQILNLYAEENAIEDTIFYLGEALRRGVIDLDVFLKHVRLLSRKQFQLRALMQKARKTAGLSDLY
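Fluorescence polarization binding of Tsg101 binding domain (10 uM final) to FITC-labeled PTAP peptide (50 nM final) in HEPES pH 7.5 buffer with NaCl, Tween 20, EDTA, TCEP. Compounds added before peptide; binding 20 min at RT.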
Rango release inh – inhibition of RanGTP-driven Rango-importin beta dissociation; Biochemical FRET Rango-importin beta, RanGTP-induced dissociation; Potency, µM (series often up to 46.1 µM); hit rate 0.071% among 340,000; AID 540253; O95149+P62826; calls by dose curve; note: nearly all actives have a fitted effect of over 45% in size
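Quantitative HTS using a FRET biosensor: 0.1 uM Rango, 0.25 uM importin beta, 0.6 uM Ran, 2 mM GTP, 0.2 uM RCC1 final, PBS with DTT, Tween-20 and BSA. Post-read taken 45 min after Ran addition.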
ClpP mod – qHTS Assay for Activators of ClpP. ATP-dependent Clp protease proteolytic subunit (Bacillus subtilis (strain 168)), P80244. purified B. subtilis ClpP, FRET peptide cleavage, 20 min. Potency, µM (series often up to 57.5 µM). hit rate 1.9% among 340,000. AID 651965, 2013; active = well fitted falling curve with a large enough effect; inconclusive = small, poorly fitted or top-dose-only effect; inactive = no such curve, though single readings can be large or run the other way; note: the source files actives as falling curves though it sought activators and does not explain the sign; nearly all actives have a fitted effect of over 65% in size
Target sequence (P80244 whole entry, looked up): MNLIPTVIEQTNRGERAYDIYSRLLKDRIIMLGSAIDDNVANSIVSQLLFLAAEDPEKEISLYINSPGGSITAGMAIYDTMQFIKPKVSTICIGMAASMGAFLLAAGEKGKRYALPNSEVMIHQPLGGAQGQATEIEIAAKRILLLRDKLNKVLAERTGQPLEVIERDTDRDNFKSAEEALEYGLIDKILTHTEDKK
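Purified B. subtilis ClpP, 10 microg/mL final in Tris/HCl pH8 with KCl, BSA, glycerol and Tween-20, cleaved an Abz/nitrotyrosine-quenched decapeptide. Fluorescence (ex 320, em 430) was read at 0 and 20 min at room temperature. Delta was normalized to 5.8 microM ADEP and DMSO/no-enzyme controls.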
Rango complex inh – Rango-importin beta binding inhibition; Q14974; Rango CFP/YFP FRET sensor + importin beta, 45 min; Potency, µM (highest dose often 92.2 µM); hit rate 0.031% among 340,000; AID 540263; calls by dose curve; note: nearly all actives have a fitted effect of over 15% in size
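FRET biosensor Rango (snurportin 1 IBB between N-terminal EYFP and C-terminal Cerulean), 50 nM in PBS/1 mM DTT/0.02% Tween-20/0.1% BSA, preincubated 5 min RT with compound; 0.125 microM importin beta added, 45 min RT, CFP/YFP FRET ratio read.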
Numbers stand for hits; – = inactive; ? = inconclusive; · = no result given; ! = a repeat was not active; [ ] = dose if it differs, or a comment. Rows were chosen to be rich in hits. Some 2.4% of all compounds tested hit in one or more screens of this group. Unless noted, calls come from the whole dose curve; as a rule, active = well fitted curve in the direction sought with a large enough effect; inconclusive = small, poorly fitted or top-dose-only effect, or another doubt; inactive = no such curve, though single readings can be large; an effect the other way counts as inactive or inconclusive.

SMILES	12-LOX inh	TDP1 block	PTAP TSG101 blk	Rango release inh	ClpP mod	Rango complex inh
OC(CNCc1ccco1)Cn1c2ccc(Br)cc2c2cc(Br)ccc21 (stereo unspecified)	6.31µM	–	–	–	–	–
CC(C)Cn1nc(C(=O)Nc2ccccc2Cl)c2ccccc2c1=O	–	·	·	·	·	·
COc1ccc(OC)c(NC(=S)NCCC(c2ccccc2)c2ccccc2)c1	8.9µM	·	–	–	–	–
COc1ccc(C(=O)NC2CC(=O)N(c3ccc(F)cc3)C2)cc1 (stereo unspecified)	–	·	·	·	·	·
CCOC(=O)CS(=O)(=O)c1nc(-c2ccccc2)cc(C(F)(F)F)n1	–	–	–	–	–	–
CCN1CCN(CCCNC(=O)Cn2c(-c3cccs3)cc3ccccc32)CC1	–	–	·	·	10µM	·
CCC(C)c1ccc(NC(=O)Cn2nc(C(N)=O)c3ccccc3c2=O)cc1 (stereo unspecified)	–	·	·	·	·	·
O=C1CO[C@H](c2ccc(NS(=O)(=O)Cc3ccccc3)cc2)[C@@H](CO)N1C1CCOCC1	–	·	·	·	·	·
O=C(NC(=S)Nc1ccccc1N1CCOCC1)c1ccc(-c2cccc(Cl)c2)o1	40µM	–	–	–	–	–
Cc1ccc(C(=O)/C=C/c2ccc(-c3ccc(C)cc3)o2)cc1	?	–	–	?	–	?
O=C(O)c1cc(-c2ccco2)nc2ccc(Br)cc12	16µM!	–	–	–	–	–
Cc1oc2c(CN3CCOCC3)c(O)ccc2c(=O)c1-c1ccccc1	–	–	–	–	28.2µM	–
Cc1cc(C)cc(C(=O)NC(=S)Nc2ccc(Cc3ccncc3)cc2)c1	45µM	–	–	–	–	–
CC(C)C1N=C2c3ccccc3N=C(SCC(=O)NCc3ccc(Cl)cc3)N2C1=O (stereo unspecified)	–	–	·	·	–	·
O=C(Nc1cccc2ncccc12)c1ccc2c(c1)OCCO2	–	–	–	–	–	?
CN(CC(=O)N1c2ccccc2SCC1c1ccccc1)Cc1nc2ccccc2c(=O)[nH]1 (stereo unspecified)	–	·	·	·	·	·
O=c1[nH]c2ccc(S(=O)(=O)N3CCN(S(=O)(=O)c4c(F)cccc4F)CC3)cc2[nH]c1=O	·	45µM	·	·	·	·
O=C(O)Cc1sc(-c2ccc(Cl)cc2)nc1-c1ccccc1	–	–	–	–	–	–
COCc1cc(C)n(CC(=O)Nc2ccc(Cl)cc2Cl)c(=O)c1C#N	–	–	–	–	25µM	–
COc1cc(/C=C2/C(=N)N3C(=NC2=O)SN=C3S(=O)(=O)C(C)C)ccc1OC(=O)c1ccco1	?	–	–	8.2µM	–	?
CCCCn1c(CN(C)C(C)c2ccccc2OC)cnc1S(=O)(=O)CC (stereo unspecified)	–	·	·	·	·	·
COC(=O)CCC(=O)NC(=S)Nc1sc(C)c(C)c1C(N)=O	–	–	–	–	–	–
CCc1nc2ccc(C(=O)Nc3ccccn3)cc2nc1CC	–	·	·	·	·	·
COCCNC(=O)c1nn(-c2ccc(Cl)cc2)nc1CO	–	–	·	·	14µM	·
Cc1ccc(C(=O)N2CCN(C(=O)c3nnn4c3COC(c3ccc(Cl)cc3)C4)CC2)s1 (stereo unspecified)	–	·	·	·	·	·
SMILES	12-LOX inh	TDP1 block	PTAP TSG101 blk	Rango release inh	ClpP mod	Rango complex inh
Cc1ccc(S(=O)(=O)c2nnn3c2nc(NCc2ccc4c(c2)OCO4)c2sccc23)cc1C	–	–	·	·	20µM	·
Cc1cccc(-c2ocnc2C(=O)N2CCC3(CCC(=O)N(CC4CC4)CC3)CC2)c1	–	·	·	·	·	·
Cc1oc(-c2ccccc2)nc1CC(=O)N1CCNC(=O)C1	–	·	·	·	·	·
CCCn1c(Cc2ccccc2)n[nH]c1=S	–	·	–	–	–	–
COCCn1c(-n2nc(C)c(C)c2C)nc2c1c(=O)n(Cc1ccc(F)cc1)c(=O)n2C	–	·	·	·	·	·
COc1ccc(S(=O)(=O)Nc2cccc(-c3ccc(N4CCCCC4)nn3)c2)c(OC)c1	11µM	·	·	·	·	·
COc1ccccc1-n1cnnc1SCC(=O)NC1CCCC1	–	–	–	–	–	–
CNC(=O)Nc1ccc(C2(C(=O)NCc3ccc(F)cc3Cl)CCC2)cc1	–	·	·	·	·	·
O=C(NCc1ccccc1)c1ccc(CN(c2ccccn2)S(=O)(=O)c2ccccc2)cc1	–	–	–	–	20µM	–
COc1cccc(CC(=O)N2CCCC3(C2)NC(=O)N(Cc2cccc(Cl)c2)C3=O)c1 (stereo unspecified)	–	·	·	·	·	·
CNC(=S)NNC(=O)Cc1ccc(O)cc1	–	–	–	–	?	–
COc1ccc(/C=C(\C#N)c2nc3ccccc3[nH]2)cc1O	–	·	–	?	·	?
O=C(Nc1cccc(CO)c1)c1cn(Cc2ccccc2Cl)nc1-c1ccccc1	–	·	·	·	·	·
O=C(CN1C(=O)c2ccccc2S1(=O)=O)c1ccc(Cl)cc1Cl	8.9µM!	·	–	–	–	–
O=C(NC(=S)Nc1ccc2c(c1)OCO2)c1ccc(Cl)cc1	–	–	–	–	–	–
Cc1ccc(NC(=O)c2cccc(NC(=O)/C=C/c3ccco3)c2)cc1C	40µM	–	–	–	–	–
COCc1cn(C[C@H]2C[C@@H](NCc3cccnc3)[C@H](O)[C@@H]2O)nn1	22µM	·	·	·	·	·
c1ccc2c(c1)NC(c1ccncc1)n1c-2nc2ccccc21 (stereo unspecified)	–	–	–	?	28.2µM	–
CN1C(=O)c2cccn2CC1CNC(=O)Nc1ccccc1 (stereo unspecified)	–	·	·	·	·	·
Cc1ccc(C(=O)OCC(=O)Nc2ccc(N3CCOCC3)cc2)cc1	–	–	–	–	32µM	–
CCOC(=O)c1cc2c(ccn2C)n1Cc1cc(C)ccc1C	–	–	–	–	–	–
COc1nn(-c2nc(-c3ccccc3)cc(C(F)(F)F)n2)cc1[N+](=O)[O-]	–	–	–	–	22µM	–
S=C(Nc1ccccn1)NC1CCCC1	44.7µM	–	–	–	–	–
O=C(Nc1ccc(F)cc1F)Nc1csc2ccccc12	–	–	–	–	11µM	–
S=C(NCCC(c1ccccc1)c1ccccc1)Nc1cccc(Cl)c1	22µM	–	–	–	–	–
SMILES	12-LOX inh	TDP1 block	PTAP TSG101 blk	Rango release inh	ClpP mod	Rango complex inh
CC(=O)N1C[C@@H]2CCCN3CCC[C@@H]([C@H]23)[C@H]1CCCC(=O)NCc1ccccc1	–	·	·	·	·	·
Cc1ccc(S(=O)(=O)Nc2ccc(Cl)cc2O)cc1	28µM	·	·	·	–	·
Cc1cn2nc(C(=O)NCc3ccc(C(C)C)cc3)cc2c(N2CCSCC2)n1	–	·	·	·	·	·
CC(=O)NN=C1CCC(C(C)(C)C)CC1 (stereo unspecified)	–	·	·	·	·	·
COc1ccc2[nH]cc(CCNC(=O)CCC[C@H]3NC[C@@H]4C[C@H]3CN(Cc3ccccc3)C4)c2c1	4µM	·	·	·	·	·
CCC(CO)NS(=O)(=O)c1ccc(Cl)c(C)c1Cl (stereo unspecified)	–	·	·	·	·	·
Cc1ccc(NC(=O)C2=C(c3ccccc3)NC(=S)NC2c2ccc(Br)cc2)cc1 (stereo unspecified)	31.6µM	·	·	·	·	·
COc1ccc(NC(=O)CN2C(=O)NC(c3ccccc3Cl)C3=C2COC3=O)c(OC)c1 (stereo unspecified)	–	·	·	·	·	·
Cc1nc(N2CCN(S(=O)(=O)c3ccccc3)CC2)c2cc(-c3ccccc3)sc2n1	–	–	–	–	28µM	–
